# Measurements from the supplement of paper PMC9694430.
# Several values for one entry are separate records, joined by “and”; a condition that tells them apart may be missing. Identical values can stand only once. Counter-ions that a name gives are not always drawn.
# System: T1, LOC_OS04G41100-cb001
# T1 sequence (whole entry): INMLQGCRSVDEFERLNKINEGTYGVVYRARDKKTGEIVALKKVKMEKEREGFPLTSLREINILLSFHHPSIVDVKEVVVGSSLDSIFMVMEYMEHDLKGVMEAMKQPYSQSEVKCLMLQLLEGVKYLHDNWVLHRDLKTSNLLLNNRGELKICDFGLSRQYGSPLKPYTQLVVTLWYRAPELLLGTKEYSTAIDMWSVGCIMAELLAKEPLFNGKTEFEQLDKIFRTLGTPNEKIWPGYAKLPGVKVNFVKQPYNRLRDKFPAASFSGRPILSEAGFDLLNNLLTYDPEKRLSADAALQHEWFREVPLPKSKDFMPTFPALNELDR
# Test: thermal shift delta Tm vs DMSO control; higher = stronger stabilization (binding)
# Conditions: 12.5 µM; protein concentration 2 µM
# Outline: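 The melting temperature shift given here is a triplicate mean, measured against protein that received only DMSO. Melting temperatures came from Boltzmann fits of differential scanning fluorimetry data on E. coli-expressed, purified rice kinase domain constructs. Each 19.5 μl well contained 2 μM kinase, 100 mM potassium phosphate pH 7.5, 150 mM NaCl, 10% glycerol, 5 × SYPRO Orange and compound in DMSO. Plates were scanned from 25°C to 95°C at 0.05°C/s.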
row,Compound,thermal shift delta Tm
1,CC#CC(=O)N1CCC[C@H]1c1nc(-c2ccc(C(=O)Nc3ccccn3)cc2)c2c(N)nccn12 [Acalabrutinib (ACP-196)],0.5 °C
2,Nc1ncccc1-c1nc2ccc(-c3ccccc3)nc2n1-c1ccc(C2(N)CCC2)cc1 [Miransertib (ARQ 092) HCl],0.18 °C
3,Cc1cc(C(C)Nc2ccccc2)c2nc(N3CCOCC3)cc(=O)n2c1 (stereo not given),0.33 °C
4,COc1cc2nccc(Oc3ccc(NC(=O)C4(C(=O)Nc5ccc(F)cc5)CC4)cc3)c2cc1OC [Cabozantinib malate (XL184)],0.69 °C
5,COC(=O)N[C@@H](C)CNc1nccc(-c2cn(C(C)C)nc2-c2cc(Cl)cc(NS(C)(=O)=O)c2F)n1 [Encorafenib (LGX818)],1.63 °C
6,COc1ccc(C(=O)Nc2sc3c(c2C(N)=O)CCCC3)cc1OC,0.28 °C
7,CN1C(=O)[C@@H](NC(=O)c2n[nH]c(Cc3ccccc3)n2)COc2ccccc21,0.34 °C
8,Nc1nccc(Oc2ccc(NC(=O)c3c[nH]cc(-c4ccc(F)cc4)c3=O)cc2F)c1Cl,3.39 °C
9,COc1cc2c(c(OC)c1OC)-c1c(cc3c(c1OC)OCO3)CC(C)C(C)C2 (stereo not given) [Schisandrin B (Sch B)],0.48 °C
10,COC(=O)c1ccc2c(c1)NC(=O)/C2=C(\Nc1ccc(N(C)C(=O)CN2CCN(C)CC2)cc1)c1ccccc1 [Nintedanib (BIBF 1120)],0.7 °C
11,O=C(Nc1ccccc1C(=O)NC1CCCCNC1=O)c1cc2ccccc2s1 (stereo not given),0.17 °C
12,Cc1cc(C)c(/C=C2\C(=O)Nc3ccccc32)[nH]1 [Semaxanib (SU5416)],0.32 °C
13,N#Cc1cccc(-c2c[nH]c3ncnc(N4CCOCC4)c23)c1,0.06 °C
14,Cc1ccc2nc(NCCN)c3ncc(C)n3c2c1,1.54 °C
15,C[C@@H]1CCN(C(=O)CC#N)C[C@@H]1N(C)c1ncnc2[nH]ccc12,-0.01 °C and 0.47 °C
16,Cc1nc(NC(=O)N2CCC[C@H]2C(N)=O)sc1-c1ccnc(C(C)(C)C(F)(F)F)c1 [Alpelisib (BYL719)],0.49 °C
17,CNc1nc(Nc2cn(C(C)(C)C#N)nc2C)ncc1C(F)(F)F,0.22 °C
18,O=C(Nc1c[nH]nc1-c1nc2ccc(CN3CCOCC3)cc2[nH]1)NC1CC1,8.54 °C
19,N#Cc1ccc(-c2c(-c3ncn[nH]3)sc(N3CCOCC3)c2C#N)c(F)c1,0.49 °C
20,Oc1cccc(-c2nc(N3CCOCC3)c3oc4ncccc4c3n2)c1,0.89 °C
21,CN(C)C/C=C/C(=O)Nc1ccc(C(=O)Nc2cccc(Nc3ncc(Cl)c(-c4c[nH]c5ccccc45)n3)c2)cc1,1.76 °C
22,CCNC(=O)Nc1ccc(-c2nc(N3CCOC[C@@H]3C)c3c(n2)C(C)(C)S(=O)(=O)C3)cc1,0.2 °C
23,CNC(=O)c1cc(Oc2ccc3nc(N[C@@H]4CCCC[C@H]4O)sc3c2)ccn1,0.59 °C
24,CN(C)CCOc1ccc(-c2nc(-c3ccncc3)c(-c3ccc4c(c3)CC/C4=N\O)[nH]2)cc1,0.3 °C
25,Cc1ccc(NC(=O)c2cccc(N(C)C)c2)cc1NC(=O)c1ccc(O)cc1,0.23 °C
